In PubChem BioAssay (EPA / NIEHS):
Inconclusive results are not listed. The source made the active and inactive calls. How the source made its calls: active means hit-call score of the fitted dose curve at least 0.9, where 1 is the maximum; inconclusive means response in the unintended direction; inactive means score below 0.9.

Each compound was assayed against Estrogen receptor (Homo sapiens) (UniProt P03372) (assay: OT_ERa_GFPERaERE_0120: Odyssey Thera (OT) 2-hour HeLa Transcription Induction Assay for Estrogen Receptor (AID 2283382)).
Estrogen receptor (Homo sapiens), sequence (P03372 whole entry, looked up): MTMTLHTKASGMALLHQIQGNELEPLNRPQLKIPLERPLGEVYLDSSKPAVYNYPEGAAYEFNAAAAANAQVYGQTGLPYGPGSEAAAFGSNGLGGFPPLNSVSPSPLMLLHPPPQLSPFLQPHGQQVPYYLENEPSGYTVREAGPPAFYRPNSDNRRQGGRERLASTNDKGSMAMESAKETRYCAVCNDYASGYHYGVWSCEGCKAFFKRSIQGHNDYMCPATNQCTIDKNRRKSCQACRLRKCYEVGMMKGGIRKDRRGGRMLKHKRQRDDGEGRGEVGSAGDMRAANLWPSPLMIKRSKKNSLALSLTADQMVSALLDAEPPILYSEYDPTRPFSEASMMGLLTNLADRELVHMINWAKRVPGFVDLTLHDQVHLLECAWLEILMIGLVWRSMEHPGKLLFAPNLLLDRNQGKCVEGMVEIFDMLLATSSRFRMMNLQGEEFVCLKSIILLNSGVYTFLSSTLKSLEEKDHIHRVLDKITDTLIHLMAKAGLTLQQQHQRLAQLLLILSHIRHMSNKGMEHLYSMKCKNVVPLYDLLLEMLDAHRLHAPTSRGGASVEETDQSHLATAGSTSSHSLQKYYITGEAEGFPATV
Method in brief: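 HeLa cells were dosed for 2 h, then GFP reporter induction was quantified by fluorescence microscopy with high-content image analysis. Gain of signal fitted against DMSO baseline.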
With Cc1ccc(O)c(-n2nc3ccccc3n2)c1 the outcome was “inactive”.
For COCCOCCC[Si](C)(O[Si](C)(C)C)O[Si](C)(C)C, the outcome was “inactive”.
For CCCCCCCCn1sc(Cl)c(Cl)c1=O, the outcome was “inactive”.
For O=C1C=CC(=O)N1c1ccccc1, the outcome was “inactive”.
In the case of CC(=O)CCC(C)C, the outcome is reported as “inactive”.
CCCCCCCCCc1ccc(OCCO)cc1 was tested, and the outcome was “inactive”.
In the case of CCC(Cc1c(I)cc(I)c(N)c1I)C(=O)O (stereo unspecified), the outcome is reported as “inactive”.
In the case of O=C(c1ccccc1)c1ccc(O)cc1O, the AC50 is reported as 6.29 µM (active).
With CCCCCCCC/C=C\CCCCCCCC(=O)N(C)CC(=O)O the outcome was “inactive”.
CCCCCCCCCCCCC[N+](C)(C)Cc1ccccc1 was tested, and the AC50 was 18.1 µM (active).
With CCCCCCCCCCCCCC[P+](CCCC)(CCCC)CCCC the AC50 was 12.2 µM (active).
For CCN=c1cc2oc3cc(NCC)c(C)cc3c(-c3ccccc3C(=O)OCC)c-2cc1C, the outcome was “inactive”.
With CC(C)(C)c1cc(CCC(=O)OCC(COC(=O)CCc2cc(C(C)(C)C)c(O)c(C(C)(C)C)c2)(COC(=O)CCc2cc(C(C)(C)C)c(O)c(C(C)(C)C)c2)COC(=O)CCc2cc(C(C)(C)C)c(O)c(C(C)(C)C)c2)cc(C(C)(C)C)c1O the outcome was “inactive”.

These compounds were tested against Bile acid receptor (Homo sapiens) (UniProt Q96RI1) (assay: OT_FXR_FXRSRC1_0480: Odyssey Thera (OT) 8-hour HEK293T Protein-Complementation Assay for Farnesoid X receptor/SRC-1 Co-activator (AID 2283383)).
Bile acid receptor (Homo sapiens), sequence (Q96RI1 whole entry, looked up, the tested form may be a part): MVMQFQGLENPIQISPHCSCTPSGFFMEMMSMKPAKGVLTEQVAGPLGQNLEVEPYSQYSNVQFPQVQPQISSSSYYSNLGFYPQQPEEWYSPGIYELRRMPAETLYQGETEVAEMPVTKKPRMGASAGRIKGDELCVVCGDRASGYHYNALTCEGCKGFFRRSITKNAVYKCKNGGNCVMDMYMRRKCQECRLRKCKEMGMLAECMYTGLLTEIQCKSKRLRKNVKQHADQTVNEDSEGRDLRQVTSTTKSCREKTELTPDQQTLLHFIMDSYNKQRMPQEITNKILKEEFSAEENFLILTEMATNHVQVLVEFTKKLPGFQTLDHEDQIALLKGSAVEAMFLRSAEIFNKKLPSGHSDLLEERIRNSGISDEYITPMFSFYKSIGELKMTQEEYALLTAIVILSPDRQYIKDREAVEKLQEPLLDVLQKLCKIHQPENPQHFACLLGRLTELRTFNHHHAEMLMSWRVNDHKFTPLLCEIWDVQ
Method in brief: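 HEK293T protein-fragment complementation assay: FXR and SRC-1 coactivator are fused to reporter fragments, and their interaction restores a fluorescent reporter. Readout was taken 8 h after dosing, with gain of signal fit relative to DMSO.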
For C[C@]12CC[C@H]3C(=CCc4cc(O)ccc43)[C@@H]1CCC2=O, the AC50 was 9.93 µM (active).
In the case of Cc1ccc(O)c(-n2nc3ccccc3n2)c1, the AC50 is reported as 50 µM (active).
With COCCOCCC[Si](C)(O[Si](C)(C)C)O[Si](C)(C)C the AC50 was 50 µM (active).
In the case of CC(=O)CCC(C)C, the outcome is reported as “inactive”.
With CCCCCCCCCc1ccc(OCCO)cc1 the AC50 was 4.7 µM (active).
CCC(Cc1c(I)cc(I)c(N)c1I)C(=O)O (stereo unspecified) was tested, and the outcome was “inactive”.
For O=C(c1ccccc1)c1ccc(O)cc1O, the outcome was “inactive”.
For CCCCCCCC/C=C\CCCCCCCC(=O)N(C)CC(=O)O, the AC50 was 72.6 µM (active).
In the case of CCN=c1cc2oc3cc(NCC)c(C)cc3c(-c3ccccc3C(=O)OCC)c-2cc1C, the AC50 is reported as 1.36 µM (active).
For CC(C)(C)c1cc(CCC(=O)OCC(COC(=O)CCc2cc(C(C)(C)C)c(O)c(C(C)(C)C)c2)(COC(=O)CCc2cc(C(C)(C)C)c(O)c(C(C)(C)C)c2)COC(=O)CCc2cc(C(C)(C)C)c(O)c(C(C)(C)C)c2)cc(C(C)(C)C)c1O, the outcome was “inactive”.

These compounds were tested against Bile acid receptor (Homo sapiens) (UniProt Q96RI1) (assay: OT_FXR_FXRSRC1_1440: Odyssey Thera (OT) 24-hour HEK293T Protein-Complementation Assay for Farnesoid X receptor/SRC-1 Co-activator (AID 2283384)).
Method in brief: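 HEK293T cells, 24 h after chemical dosing. FXR–SRC-1 coactivator interaction read as fluorescence from protein-fragment complementation of a split reporter. Gain of signal fitted against DMSO baseline.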
In the case of C[C@]12CC[C@H]3C(=CCc4cc(O)ccc43)[C@@H]1CCC2=O, the outcome is reported as “inactive”.
For Cc1ccc(O)c(-n2nc3ccccc3n2)c1, the outcome was “inactive”.
In the case of COCCOCCC[Si](C)(O[Si](C)(C)C)O[Si](C)(C)C, the outcome is reported as “inactive”.
CCCCCCCCCc1ccc(OCCO)cc1 was tested, and the AC50 was 28.8 µM (active).
With CCC(Cc1c(I)cc(I)c(N)c1I)C(=O)O (stereo unspecified) the outcome was “inactive”.
With O=C(c1ccccc1)c1ccc(O)cc1O the outcome was “inactive”.
In the case of CCCCCCCC/C=C\CCCCCCCC(=O)N(C)CC(=O)O, the outcome is reported as “inactive”.
In the case of CCN=c1cc2oc3cc(NCC)c(C)cc3c(-c3ccccc3C(=O)OCC)c-2cc1C, the outcome is reported as “inactive”.
For CC(C)(C)c1cc(CCC(=O)OCC(COC(=O)CCc2cc(C(C)(C)C)c(O)c(C(C)(C)C)c2)(COC(=O)CCc2cc(C(C)(C)C)c(O)c(C(C)(C)C)c2)COC(=O)CCc2cc(C(C)(C)C)c(O)c(C(C)(C)C)c2)cc(C(C)(C)C)c1O, the outcome was “inactive”.

The compounds below were run against Retinoic acid receptor RXR-alpha (Homo sapiens) (UniProt P19793) (assay: OT_NURR1_NURR1RXRa_0480: Odyssey Thera (OT) 8-hour HEK293T Protein Complementation Assay for Nurr1/retinoid X receptor (RXR) (AID 2283385)).
Retinoic acid receptor RXR-alpha (Homo sapiens), sequence (P19793 whole entry, looked up, the tested form may be a part): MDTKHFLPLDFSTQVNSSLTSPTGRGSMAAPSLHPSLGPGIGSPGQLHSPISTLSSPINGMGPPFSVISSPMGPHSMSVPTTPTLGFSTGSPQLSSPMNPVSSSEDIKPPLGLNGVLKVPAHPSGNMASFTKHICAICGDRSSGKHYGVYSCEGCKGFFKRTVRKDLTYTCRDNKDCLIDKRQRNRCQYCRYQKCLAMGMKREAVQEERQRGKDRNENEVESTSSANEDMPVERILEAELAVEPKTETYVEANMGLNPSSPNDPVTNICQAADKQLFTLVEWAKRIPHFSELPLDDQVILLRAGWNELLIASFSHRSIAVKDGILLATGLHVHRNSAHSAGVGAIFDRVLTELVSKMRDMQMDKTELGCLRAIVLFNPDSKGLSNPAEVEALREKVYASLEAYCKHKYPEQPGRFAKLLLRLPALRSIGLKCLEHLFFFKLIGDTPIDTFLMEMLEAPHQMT
Method in brief: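 HEK293T cells expressing Nurr1 and RXRα fused to reporter fragments (protein-fragment complementation); fluorescence measured 8 h after dosing. Gain of signal fitted relative to DMSO.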
C[C@]12CC[C@H]3C(=CCc4cc(O)ccc43)[C@@H]1CCC2=O was tested, and the outcome was “inactive”.
In the case of Cc1ccc(O)c(-n2nc3ccccc3n2)c1, the outcome is reported as “inactive”.
For COCCOCCC[Si](C)(O[Si](C)(C)C)O[Si](C)(C)C, the AC50 was 33.2 µM (active).
In the case of CCCCCCCCn1sc(Cl)c(Cl)c1=O, the outcome is reported as “inactive”.
For CC(=O)CCC(C)C, the outcome was “inactive”.
For CCCCCCCCCc1ccc(OCCO)cc1, the outcome was “inactive”.
With CCC(Cc1c(I)cc(I)c(N)c1I)C(=O)O (stereo unspecified) the outcome was “inactive”.
With O=C(c1ccccc1)c1ccc(O)cc1O the outcome was “inactive”.
CCCCCCCC/C=C\CCCCCCCC(=O)N(C)CC(=O)O was tested, and the outcome was “inactive”.
With CCN=c1cc2oc3cc(NCC)c(C)cc3c(-c3ccccc3C(=O)OCC)c-2cc1C the AC50 was 0.603 µM (active).
For CC(C)(C)c1cc(CCC(=O)OCC(COC(=O)CCc2cc(C(C)(C)C)c(O)c(C(C)(C)C)c2)(COC(=O)CCc2cc(C(C)(C)C)c(O)c(C(C)(C)C)c2)COC(=O)CCc2cc(C(C)(C)C)c(O)c(C(C)(C)C)c2)cc(C(C)(C)C)c1O, the outcome was “inactive”.

These compounds were tested against Retinoic acid receptor RXR-alpha (Homo sapiens) (UniProt P19793) (assay: OT_NURR1_NURR1RXRa_1440: Odyssey Thera (OT) 24-hour HEK293T Protein Complementation Assay for Nurr1/retinoid X receptor (RXR) (AID 2283386)).
Method in brief: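 HEK293T protein-fragment complementation of Nurr1 and RXRα fused to reporter fragments; compounds 24 h. Fluorescence gain from reconstituted reporter fitted versus DMSO.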
Cc1ccc(O)c(-n2nc3ccccc3n2)c1 was tested, and the outcome was “inactive”.
COCCOCCC[Si](C)(O[Si](C)(C)C)O[Si](C)(C)C was tested, and the AC50 was 90.4 µM (active).
With CCCCCCCCn1sc(Cl)c(Cl)c1=O the outcome was “inactive”.
CCCCCCCCCc1ccc(OCCO)cc1 was tested, and the AC50 was 32.9 µM (active).
For CCN=c1cc2oc3cc(NCC)c(C)cc3c(-c3ccccc3C(=O)OCC)c-2cc1C, the AC50 was 0.769 µM (active).
For CC(C)(C)c1cc(CCC(=O)OCC(COC(=O)CCc2cc(C(C)(C)C)c(O)c(C(C)(C)C)c2)(COC(=O)CCc2cc(C(C)(C)C)c(O)c(C(C)(C)C)c2)COC(=O)CCc2cc(C(C)(C)C)c(O)c(C(C)(C)C)c2)cc(C(C)(C)C)c1O, the outcome was “inactive”.

Each compound was assayed against Peroxisome proliferator-activated receptor gamma (Homo sapiens) (UniProt P37231) (assay: OT_PPARg_PPARgSRC1_0480: Odyssey Thera (OT) 8-hour Protein-Complementation Assay for Peroxisome Proliferator-activated Receptor Gamma / SRC-1 Co-activator (AID 2283387);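 further: nuclear to cytoplasmic split Venus YFP fluorescence ratio reporting PPARg SRC-1 interaction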).
Peroxisome proliferator-activated receptor gamma (Homo sapiens), sequence (P37231 whole entry, looked up, the tested form may be a part): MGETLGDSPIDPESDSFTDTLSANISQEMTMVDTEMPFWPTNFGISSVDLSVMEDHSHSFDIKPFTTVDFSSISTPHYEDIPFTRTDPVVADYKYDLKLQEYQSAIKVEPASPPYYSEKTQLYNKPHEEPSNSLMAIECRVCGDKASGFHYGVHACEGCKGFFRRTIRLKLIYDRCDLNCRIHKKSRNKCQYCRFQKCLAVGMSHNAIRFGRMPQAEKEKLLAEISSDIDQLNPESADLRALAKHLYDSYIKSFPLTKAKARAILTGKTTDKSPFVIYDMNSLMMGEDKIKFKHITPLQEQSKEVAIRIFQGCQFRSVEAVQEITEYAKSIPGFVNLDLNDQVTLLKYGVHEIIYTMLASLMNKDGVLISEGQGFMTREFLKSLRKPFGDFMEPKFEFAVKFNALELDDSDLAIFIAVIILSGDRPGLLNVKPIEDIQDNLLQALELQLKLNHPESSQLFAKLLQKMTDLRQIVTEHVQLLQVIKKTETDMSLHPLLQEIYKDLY
Method in brief: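 Protein-fragment complementation in HEK293T: Venus YFP halves (residues 1-158, 159-239, mutated to IFP1/IFP2) fused to PPARg/SRC-1. 8 h exposure; N/C ratio at 488 nm; DMSO negative control.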
In the case of C[C@]12CC[C@H]3C(=CCc4cc(O)ccc43)[C@@H]1CCC2=O, the outcome is reported as “inactive”.
For Cc1ccc(O)c(-n2nc3ccccc3n2)c1, the outcome was “inactive”.
COCCOCCC[Si](C)(O[Si](C)(C)C)O[Si](C)(C)C was tested, and the outcome was “inactive”.
O=C1C=CC(=O)N1c1ccccc1 was tested, and the outcome was “inactive”.
With CC(=O)CCC(C)C the outcome was “inactive”.
For CCCCCCCCCc1ccc(OCCO)cc1, the outcome was “inactive”.
With CCC(Cc1c(I)cc(I)c(N)c1I)C(=O)O (stereo unspecified) the outcome was “inactive”.
With O=C(c1ccccc1)c1ccc(O)cc1O the outcome was “inactive”.
CCCCCCCC/C=C\CCCCCCCC(=O)N(C)CC(=O)O was tested, and the outcome was “inactive”.
In the case of CCCCCCCCCCCCC[N+](C)(C)Cc1ccccc1, the outcome is reported as “inactive”.
CCCCCCCCCCCCCC[P+](CCCC)(CCCC)CCCC was tested, and the outcome was “inactive”.
In the case of CCN=c1cc2oc3cc(NCC)c(C)cc3c(-c3ccccc3C(=O)OCC)c-2cc1C, the outcome is reported as “inactive”.
